Reference: PubChem BioAssay AID833 (The Scripps Research Institute Molecular Screening Center, 2007)
The whole screen tested about 16,000 compounds, of which about 80 (0.5%) were called active. Rule as the data show it: active = activation above about 15%; inactive = the rest. What follows is part of a selection rich in actives, with near analogues and random picks from the rest.

molecular target: Galanin receptor type 2 (Rattus norvegicus) (UniProt O08726); assay: activates the rat galanin receptor 2 (AID 833); details: cell-based GALR2 agonist screen; at 10 µM; active compounds read high
Sequence (O08726 whole entry, looked up): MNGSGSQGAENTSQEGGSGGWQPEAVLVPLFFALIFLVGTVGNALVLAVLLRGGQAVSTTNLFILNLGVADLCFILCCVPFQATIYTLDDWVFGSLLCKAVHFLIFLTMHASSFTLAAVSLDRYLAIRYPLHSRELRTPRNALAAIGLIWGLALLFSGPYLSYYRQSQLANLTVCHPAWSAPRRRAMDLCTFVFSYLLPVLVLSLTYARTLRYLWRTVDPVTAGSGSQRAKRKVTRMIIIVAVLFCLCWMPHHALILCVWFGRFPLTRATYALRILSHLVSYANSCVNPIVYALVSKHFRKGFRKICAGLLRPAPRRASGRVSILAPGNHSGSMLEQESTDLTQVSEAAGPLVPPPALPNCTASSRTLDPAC

activation, inactive:
Fc1ccc(Oc2nc(Oc3ccc(F)cc3)nc(N3CCSCC3)n2)cc1 -8.25%, CCN=C(NCC)Nc1ccc(Cl)cc1 -7.95%, CN(C)C(=O)Nc1ccc(C(C)(C)C)cc1 -6.41%, Cc1onc(-c2ccccc2)c1CNS(=O)(=O)c1ccc(-c2ccccn2)s1 -9.42%, O=C(O)CC1(CC(=O)Nc2ccc(N3CCCCC3)cc2)CCCCC1 -3.41%, CSC(=CC(=O)c1cccs1)SC -10.2%, CN(NS(=O)(=O)c1ccc(C(F)(F)F)cc1)c1cnn(C)c(=O)c1Cl -5.39%, Cn1cnnc1SC/C=C/c1ccccc1 -6.61%, CN1CCN(c2ccc(NC(=O)c3ccccc3)cc2)CC1 -7.3%, N/C(=N\S(=O)(=O)c1ccc(Cl)cc1)N1CCOCC1 -1.28%, CCOC(=O)Cc1nnc(-c2ccc(Cl)cc2)o1 -7.97%, NS(=O)(=O)c1cc(Br)ccc1I -1.14%, O=S(=O)(Oc1ccc(Cl)c(Cl)c1)c1c(Cl)sc(Cl)c1Br -7.23%, CC(C)(C)NC(=O)NCC(c1ccc[nH]1)C(F)(F)F (stereo unspecified) -6.65%, O=c1[nH]c2c(=O)[nH]c(=S)[nH]c2nc1/C=C(\O)c1ccccc1 -5.76%, O=C(NC1Cc2ccccc2C1)c1nnc(-c2ccccc2)o1 -5.35%, N/C(=N\OC(=O)Nc1ccccc1)c1ccc(Oc2c(Cl)cncc2Cl)cc1 -6.45%, Cc1noc(C)c1C(=O)c1c(C)[nH]n(-c2ccccc2)c1=O -4.7%, COc1ccc2c(c1)CCCC2=Nc1ccccc1C(F)(F)F -6.48%, Cc1nc(-c2cccnc2)nc(N2CCCN(Cc3ccc(F)cc3)CC2)c1Cl -9.09%, CSc1sc(C(=O)Nc2cccc(C(F)(F)F)c2)cc1S(=O)(=O)C(C)C -6.93%, Cc1cc(C)nc(NC(=S)c2ccc(NC(=O)/C=C/C(=O)O)cc2)n1 -5.82%, O=C(O)CC(CC(=O)Nc1cc(C(F)(F)F)ccc1N1CCOCC1)c1ccccc1 (stereo unspecified) -5.13%, O=[N+]([O-])c1ccc(-c2nnnn2Cc2c(Cl)cccc2Cl)cc1 -2.65%, CC(C)N(C(=O)c1ccc(-c2ccccc2F)cc1)C(C)C -5.45%, NNC(=O)c1csc(COc2ccc(C3SCCS3)cc2)n1 -7.31%, CCOC(=O)C(=CNNc1ccc(C(=O)O)cc1[N+](=O)[O-])C(=O)OCC -6.55%, S=C1NCN(CCCn2ccnc2)CN1 -6.28%, Cc1ccc(OC(=O)c2cccc([N+](=O)[O-])c2)c(Br)c1 1.69%, CS(=O)(=O)/N=C(\N)c1ccncc1 -6.47%, N#CC1(C#N)C(c2ccc(Cl)c(Cl)c2)C1(C#N)C#N -8.55%, NNC(=O)CC1C(=O)NCCN1Cc1c(Cl)cccc1Cl (stereo unspecified) -5.38%, COc1cc(NC(=O)c2ncc(C(F)(F)F)cc2Cl)c(C(=O)O)cc1OC -7.07%, COC(=O)c1cc(OC)c(OC)cc1NS(=O)(=O)c1ccsc1C(=O)OC -7.2%, Cc1c(S(=O)(=O)N2CCOCC2)ccc(Cl)c1F -9.66%, Cc1ccc(N(C)NC(=O)Nc2ccc(Cl)cc2)nn1 -6.34%, N#Cc1c(-c2cccs2)cc(-c2cccs2)nc1N 10.7%, CC(=O)c1ccc(NC(=O)OC2CCSC2)cc1 (stereo unspecified) -4.49%, COC(=O)c1cc(OC)c(OC)cc1NC(=O)c1ccccc1C(=O)O 0.04%, O=C(O)c1ccccc1N/C=C/[N+](=O)[O-] -3.26%, Cc1cccc(-c2noc(NC(=O)O/N=C/c3ccccc3)n2)c1 -3.45%, N#C/C(=C\c1cccs1)C(=O)NCCc1c[nH]c2ccccc12 -5.34%, CC(=O)c1ccc(C#Cc2ccccc2)cc1 -6.33%, Cc1onc(-c2ccccc2)c1CNS(=O)(=O)c1ccc2c(c1)OCCN2C -3.66%, O=C(O)c1cc(=O)[nH]c2c(Cl)cc(Cl)cc12 -3.92%, Cc1noc(C)c1S(=O)(=O)Nc1cc(C(F)(F)F)ccc1N1CCOCC1 -7.12%, O=C(O)Cc1csc(NC(=O)CSc2nnnn2-c2ccc(O)cc2)n1 -6.18%, N#CC(C#N)=Cc1cccn1-c1ccc(C(F)(F)F)cc1 -6.03%, CC1(C)CC(=O)C=C(N2CCOCC2)C1 -5.82%, CN(C)CCC(O)c1ccc2c(c1)OCCCCO2 (stereo unspecified) -8.25%, O=C(Nc1ccc(C(F)(F)F)cn1)c1ccc(Oc2cc(Cl)cc(Cl)c2)o1 -5.62%, N#Cc1ccc(N2CCN(C(=O)c3ccco3)CC2)cc1 -9.07%, COc1ccc(S(=O)c2ccccc2C(=O)O)c(C(=O)O)c1 (stereo unspecified) -7.55%, N#Cc1nc(-c2ccccc2)c(-c2ccccc2)nc1C#N 3.73%, COc1cc(CCN=Cc2ccccc2O)c([N+](=O)[O-])cc1OC -0.09%, O=C(Nc1ccc2c(c1)OCCO2)c1cnccn1 6.11%, COc1cccc(/C=C2\SC(=S)C(N)C2=O)c1OC (stereo unspecified) -1.21%, O=S(=O)(O)c1ncccn1 -6.4%, Cc1cc(CNCC(O)C(F)(F)F)no1 (stereo unspecified) -7.81%, O=C(Nc1ccc(C(F)(F)F)cc1)Nc1ccccc1C(=O)O -8.04%, O=C(N[C@@H](Cc1ccc(O)cc1)C(=O)O)OCc1ccccc1 -5.07%, O=S(=O)(Oc1ccc(C2SCCS2)cc1)c1ccc(Br)cc1 -1.98%, CS(=O)(=O)c1csc(C(=O)NCc2cccnc2)c1Cl -6.55%, N#CC(C#N)=CNc1c(F)cccc1Cl -9.67%, Cc1cc(C2=CSC3=NCCN23)ccc1Cl -7.84%, COc1cc(C=C(C#N)C#N)cc(OC(C)=O)c1OC(C)=O -8.12%, Cc1[nH]c2ccccc2c1Sc1ccc(Cl)cc1 -8.87%, CN(C)c1cccc2c1c(NC(=O)Nc1ccc(OCc3ccccc3)cc1)nn2C -3.92%, CCOC(=O)C/C(N)=C(\C#N)C(=O)OCC -2.73%, CCOC(=O)C(=CNc1ccc2n[nH]nc2c1)C(=O)OCC -1.04%, COC(=O)c1ccc(S(=O)(=O)NNC(=O)c2cn3cc(C(F)(F)F)cc(Cl)c3n2)n1C -7.71%, COc1ccc(NC(=S)Nc2ccc(F)cc2F)c([N+](=O)[O-])c1 -8.62%, CS/C(=N\S(=O)(=O)c1ccccc1)NNc1ccccc1 -3.17%, CCOC(=O)c1cc(CC)sc1NC(=O)c1cccnc1Oc1ccccc1 -8.18%, COC(=O)c1c(C)noc1-c1ccno1 -5.48%, Oc1[nH]c2ccc(F)cc2c1N=NC(=S)NC1CC2C=CC1C2 (stereo unspecified) -9.63%, O=[N+]([O-])c1ccc(N2CCOCC2)cc1 -0.7%, CCOc1ccc(NC(=S)N2CCC(c3ccccc3OC)CC2)cc1 -6.67%, O=C(CSc1c(F)c(F)c(C(=O)O)c(F)c1F)Nc1cccc(C(F)(F)F)c1 -5.69%, O=C(NCc1csc(-c2cccs2)n1)Nc1ccccc1-c1ccccc1 -9.54%, Cc1cc(S(=O)(=O)Oc2ccc(OCc3ccccc3)cc2)c(C)cc1Cl -2.88%, CC(=O)/C(=C\N(C)C)c1ncccc1[N+](=O)[O-] -5.71%, COC(=O)c1sccc1S(=O)(=O)Nc1ccccc1Sc1ncnc2c(C)csc12 -5.48%, O=[N+]([O-])c1ccc(-c2ccc(I)cc2)cc1 -5.42%, CCc1ccnc(NS(=O)(=O)c2ccc3c(c2)OCCO3)c1 -1.48%, COC(=O)c1ccsc1NC(C)=O -5.28%, CSc1nsc(SC)c1C(=O)Nc1cc(C(F)(F)F)cc(C(F)(F)F)c1 -4.92%, COc1cccc(OCc2ccccc2)c1C#N -5.84%, CSc1sc(C(=O)NC2CC2)c(-c2ccc(Cl)cc2)c1C#N -8.05%, CN(NC(=O)c1ccc(Cl)s1)c1cnn(-c2cc(Cl)cc(Cl)c2)c(=O)c1Cl -2.83%, Cc1[nH]n(C)c(=O)c1C(=O)c1c(-c2c(Cl)cccc2Cl)noc1C -6.37%, Cc1ccc(Sc2cc(C)c(C)cc2N)c(C)c1 -6.96%, CCOC(=O)CN1C(=O)/C(=C\c2ccc(C)o2)N=C1c1ccccc1 -8.17%, N/N=c1/nc2sccn2c2ncccc12 -4.92%, O=S(=O)(O)Oc1c[nH]c2ccccc12 -7.29%, CN([C@H]1CCN2CCc3ccccc3C2C1)S(C)(=O)=O (stereo partly specified) -4.21%, COC(=O)c1noc(C)c1-c1ccnn1C(=O)c1ccc(Cl)cc1 -1.59%, Cc1csc(/N=C/N(C)C)c1C#N -4.03%, CC1CC(NC(=O)/C(C#N)=C/c2ccc[nH]2)CC(C)(C)C1 (stereo unspecified) -10.3%

activation, active:
CC1=C(C(=O)O)N2C(=O)[C@H](NC(=O)[C@@H](N)c3ccccc3)C2SC1 (stereo partly specified) 22.8%, CCOc1c(N2CCCCC2)c(=O)c1=O 24.1%
